Screening results deposited in PubChem by National Center for Advancing Translational Sciences (NCATS).
KB-V1 MDR tox – kills drug-selected multidrug resistant KB-V1 cells; KB-V1 MDR cells viability, CellTiter-Glo, 72 h; Potency, µM (titrated, usually from 46.1 µM), usual class: cytotoxic; hit rate 3.4% among 400,000; note: % is set by controls: 0 for no effect and ±100 for the full control effect; nearly all actives have a fitted effect of over 60% in size
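KB-V1 cells (P-gp-expressing MDR subline of KB-3-1) in phenol-red-free DMEM with 10% FBS were exposed to library compounds over a concentration series for 72 h at 37 degrees C. Viability read by CellTiter-Glo luminescence; concentration-effect curves fitted after normalization.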
HT1080-NT tox – kills 2HG-producing HT-1080-NT fibrosarcoma cells | HT-1080-NT fibrosarcoma viability, CellTiter-Glo ATP luminescence, 48 h | Potency, µM (highest dose often 46.1 µM), without a hit: at the highest dose activity, negative = less viability, most hits filed as cytotoxic | hit rate 1.6% among 360,000;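 note: NT is the 2HG producing partner of a matched IDH1 knockdown line; 0% = DMSO-treated cells and -100% = media-only wells without cells; nearly all actives have a fitted effect of over 55% in size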
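Luminescent CellTiter-Glo readout after 48 hours of compound exposure at 37 degrees C defined viability of HT-1080-NT cells. Activity was normalized to DMSO wells and cell-free media wells; concentration-response curves were fitted and assigned curve classes.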
HT1080 IDH1KD tx – toxicity to HT-1080 IDH1 knockdown cells (counter line). AID 686971. Potency, µM (top dose mostly 46.1 µM), for the others: at the top dose activity, negative = toxicity, usual class: cytotoxic. hit rate 2% among 360,000. HT-1080 IDH1 knockdown viability, ATP luminescence, 48 h;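 note: 0% = DMSO wells and -100% = cell-free medium wells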
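Assay cells: HT-1080 with IDH1 knockdown, 750 per well, RPMI/5% FBS. Exposure: 48 h at 37 °C following 2 h pre-incubation. Read: CellTiter-Glo luminescence; fitted concentration-response, curve class assigned.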
SW480 rerep – DNA re-replication induction in SW480 cells; AID 624297; SW480 DNA re-replication, Hoechst DNA content imaging, 48 h; Potency, µM (top dose mostly 46.1 µM), for inactives: at the top dose re-replication activation, usual class: activators; hit rate 1.8% among 340,000; note: % of control where 0% means no effect; nearly all actives have a fitted effect of over 55% in size
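Readout is total intensity of Hoechst-stained nuclei, excited at 405 nm and collected at 500-530 nm. Compound treatment lasted 48 hr at 37 C in 5% CO2 before staining.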
KB-3-1 cytotox – kills parental KB-3-1 adenocarcinoma cells | hit rate 1.4% among 400,000 | Potency, µM (top dose mostly 46.1 µM), most hits filed as cytotoxic | KB-3-1 viability, CellTiter-Glo ATP luminescence, 72 h; note: % is set by controls: 0 for no effect and ±100 for the full control effect; nearly all actives have a fitted effect of over 60% in size
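Cytotoxicity in the drug-sensitive parental line KB-3-1 was scored as loss of CellTiter-Glo luminescence following 72 h incubation with compound. Values come from curve fitting of normalized concentration-response data.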
MCF10A rerep – inducers of DNA re-replication in MCF 10A breast cells. hit rate 2.9% among 350,000. Potency, µM (highest dose often 46.1 µM), for inactives: at the highest dose activity, positive = re-replication, usual class: activators. MCF 10A DNA re-replication, Hoechst nuclear intensity, 48 h; note: % of control where 0% means no effect; nearly all actives have a fitted effect of over 50% in size
* hit, by the source's call; i = inactive; ? = inconclusive; . = no result shown; [ ] = remark or other dose. Only some compounds are listed: those with a hit (about 7.9% of all), similar ones and a draw of the others. Calls come from the whole dose curve; as a rule, active = well fitted curve in the direction sought with a large enough effect; inconclusive = small, poorly fitted or top-dose-only effect, or another doubt; inactive = no such curve, though single readings can be large; an effect the other way counts as inactive or inconclusive. Potency is the fitted concentration of half-maximal effect.

SMILES | KB-V1 MDR tox | HT1080-NT tox | HT1080 IDH1KD tx | SW480 rerep | KB-3-1 cytotox | MCF10A rerep
CC(=O)c1cccc(NC(=O)c2sc3nc4n(c(=O)c3c2C)CCCC4)c1 | i | 10% | 12% | 9.2µM* | i | 4%
Cc1ccc(C(=O)Nc2nccc(-c3cccs3)n2)cc1 | i | -3% | -3% | -1% | i | 2%
Cc1ccc(C(=O)Nc2nc3ccc(S(=O)(=O)N4CCCC4)cc3s2)cc1 | i | . | . | . | i | .
O=C(C[n+]1cc(-c2ccc(Cl)cc2)n2c1CCCCC2)c1ccccc1 | i | -7% | -14% | -6%[9.22 µM] | ? | ?
CC[n+]1ccc(/C=C2\Sc3ccccc3N2CCCS(=O)(=O)[O-])c2ccccc21 | i | -16% | -7% | -4% | i | 1%
CCN(CCCNC(=O)CSc1cc(=O)n(CC)c2ccccc12)c1ccccc1 | i | . | . | . | i | .
Cc1[nH]c2ccccc2c1/C=N/Nc1nc2ccccc2[nH]1 | ? | 18µM* | 18µM* | 8% | i | ?
O=C(Cc1cccs1)Nc1nc(-c2ccc(F)cc2F)cs1 | ? | -15% | ? | ? | 23µM* | ?
COc1ccc(C(=O)C(CCCCC(CN(C)C)C(=O)c2ccc(OC)cc2)CN(C)C)cc1 (stereo not given) | 13µM* | -14% | ? | ? | i | ?
O=C(/C=C/c1ccccc1Cl)Nc1ccccc1 | i | -7% | -20% | -5% | i | 4%
CCC(=O)N1CCc2cc(Br)cc(S(=O)(=O)CCC(=O)Nc3cccc(CC)c3)c21 | i | . | . | . | i | .
COc1ccc(/C=C/c2ccccn2)cc1 | i | . | . | . | 23µM* | .
CN(CC1CCCN(CCc2ccc(Cl)cc2)C1)C(=O)c1ccoc1 (stereo not given) | ? | -3% | 0% | -1% | i | 17%
Nc1ccc(S(=O)(=O)NCC(=O)OCCOc2ccccc2)cc1[N+](=O)[O-] | i | 0% | 4% | -67% | i | 15µM*
CCc1ccccc1Nc1cc(C(=O)NC2CCC(C)CC2)c2ccccc2n1 (stereo not given) | i | . | . | . | i | .
CSCCC(NS(=O)(=O)c1cccs1)C(=O)Nc1ccc(C)c(Cl)c1 (stereo not given) | i | . | . | . | i | .
O=C1N=C(N2CCN(c3ccccc3)CC2)SC1Cc1ccccc1 (stereo not given) | 16µM* | -1% | -4% | -3% | i | -7%
COc1ccc(OC)c(NS(=O)(=O)c2ccc(N3CCCC3=O)cc2)c1 | 2.1µM* | 0.52µM* | 0.52µM* | 0.82µM* | 0.82µM* | ?
CCOC(=O)Nc1sc2nc(C)cc(C)c2c1-n1cccc1 | 18µM* | -26% | -29% | -1% | ? | 27%
CN(C)CCCNC(=O)CC1C[C@H](C(=O)N2CCCCC2)[C@@]2(CCc3ccccc3)c3[nH]c4ccccc4c3CCN2C1=O (stereo not given in full) | i | 7% | 9% | -6% | i | -3%
CCOC(=O)c1c(C)[nH]c(C)c1S(=O)(=O)N1CCC(C(=O)Nc2ccc(C)cn2)CC1 | i | . | . | . | i | .
FC(F)(F)c1ccc(/C=N/NC(=S)NC2CCCCC2)cc1 | i | -19% | -26% | 10% | i | 18µM*
O=C(/C=C/c1ccccc1)CC(=O)c1ccccc1O | ? | -17% | 6% | ? | i | 13µM*
O=C(NCCc1ccc(Cl)cc1)C1CCC(CNc2nc(=S)[nH]c3ccccc23)CC1 (stereo not given) | ? | -10% | 3% | 12% | ? | 3%
O=C(Nc1cccc(S(=O)(=O)N2CCOCC2)c1)c1ccc(Cl)c([N+](=O)[O-])c1 | i | 3% | -1% | 16µM* | i | 9.2µM*
Cc1ccc(-c2nc(CSc3nnc(C)n4c3cc3occc34)c(C)o2)cc1 | i | . | . | . | i | .
